Only some compounds are listed: those with a hit (about 12% of all), similar ones and a draw of the others.
m-calpain inh = inhibitors of pig calpain II, primary screen, biochemical, fluorogenic peptide substrate, 1536-well; purified calpain II, 30 min; AID 1236, 2008; inhibition, % at 16 µM; actives 0.37% (n = 220,000);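 active = inhibition above about 50%, limit read from the data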
ROMK mod = ROMK potassium channel modulators, primary screen, cell-based, thallium flux, MLSMR library. ATP-sensitive inward rectifier potassium channel 1 (Homo sapiens), P48048. Tet-inducible ROMK, thallium flux fluorescence; actives lie on both sides. B-score at 10 µM. actives 2% (n = 130,000). AID 1918, 2009;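 active = signal ratio slope over the read window, or its plate-corrected B-score, at least 3 SD from the plate mean, either direction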;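 note: B-score of the F/F0 ratio slope over 7 to 12 s after thallium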
Lmaj promast = Leishmania major promastigote growth inhibition, primary screen; AID 1063, 2008; inhibition, % at 10 µM; actives 9% (n = 200,000); Leishmania major promastigotes, resazurin fluorescence viability; in the data active = inhibition above about 50%;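 note: promastigotes grown with compound for 44 hours at 28 °C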
Cl transport mod = KCC2 cotransporter modulators, thallium flux, primary screen, cell-based, HEK293 KCC2, FluoZin-2 fluorescence, MLSMR | Solute carrier family 12 member 5 (Homo sapiens), Q9H2X9 | KCC2 cells, thallium flux FluoZin-2 fluorescence | B-score of Tl+ flux slope (higher = more flux/activation; lower = inhibition) at 10 µM | actives 2.2% (n = 190,000);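 active = thallium flux slope and its plate-corrected score both differing from the plate sample mean at a set confidence after two filtering rounds, in either direction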;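 note: slope of fluorescence scaled to starting intensity during 10 to 20 s after thallium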
Target sequence (Q9H2X9 whole entry, looked up): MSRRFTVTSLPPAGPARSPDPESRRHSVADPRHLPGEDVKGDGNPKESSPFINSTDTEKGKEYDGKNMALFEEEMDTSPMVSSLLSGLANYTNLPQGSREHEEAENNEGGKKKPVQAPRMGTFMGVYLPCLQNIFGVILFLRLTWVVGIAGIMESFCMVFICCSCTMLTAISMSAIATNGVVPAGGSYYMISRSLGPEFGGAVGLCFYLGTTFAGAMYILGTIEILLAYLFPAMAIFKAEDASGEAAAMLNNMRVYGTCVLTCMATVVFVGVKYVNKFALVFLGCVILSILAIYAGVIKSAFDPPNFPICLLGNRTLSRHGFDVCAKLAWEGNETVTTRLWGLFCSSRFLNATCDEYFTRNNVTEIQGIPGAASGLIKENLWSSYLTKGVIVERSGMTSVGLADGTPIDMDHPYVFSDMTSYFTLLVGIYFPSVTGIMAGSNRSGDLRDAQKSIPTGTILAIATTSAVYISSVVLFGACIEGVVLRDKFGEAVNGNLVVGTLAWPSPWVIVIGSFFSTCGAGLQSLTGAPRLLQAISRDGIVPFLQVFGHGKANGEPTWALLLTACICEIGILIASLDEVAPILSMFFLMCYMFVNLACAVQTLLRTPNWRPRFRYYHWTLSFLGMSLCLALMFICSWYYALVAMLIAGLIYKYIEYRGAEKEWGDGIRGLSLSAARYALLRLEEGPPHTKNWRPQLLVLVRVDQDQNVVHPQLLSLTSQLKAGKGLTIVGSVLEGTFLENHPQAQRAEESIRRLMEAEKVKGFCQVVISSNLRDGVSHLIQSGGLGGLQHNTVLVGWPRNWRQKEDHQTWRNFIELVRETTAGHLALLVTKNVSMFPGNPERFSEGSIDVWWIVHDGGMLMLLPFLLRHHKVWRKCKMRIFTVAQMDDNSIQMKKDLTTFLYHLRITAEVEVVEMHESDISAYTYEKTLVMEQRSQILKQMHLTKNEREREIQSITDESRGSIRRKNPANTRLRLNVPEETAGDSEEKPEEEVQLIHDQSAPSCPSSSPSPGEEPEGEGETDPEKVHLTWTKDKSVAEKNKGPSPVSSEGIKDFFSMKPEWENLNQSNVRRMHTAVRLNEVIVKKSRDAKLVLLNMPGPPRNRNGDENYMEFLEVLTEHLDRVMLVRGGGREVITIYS
WT yeast gro inh = growth inhibition of WT strain, primary screen, mitochondrial fusion inhibitor project, WT and mutant strains, chemical genetic; mitochondrial fusion phenotypic screen; inhibition, % at 10 µM; actives 2.1% (n = 190,000); AID 1362, 2008; in the data active = inhibition above about 58%; tested in S. cerevisiae
Active calls of the source: *; / = not tested or not shown.

SMILES | m-calpain inh | ROMK mod | Lmaj promast | Cl transport mod | WT yeast gro inh
c1ccc2c(c1)oc1c(N3CCN(Cc4ccc5c(c4)OCO5)CC3)ncnc12 | 7 | -1.6 | 94* | 0.8 | 76*
COc1ccccc1Nc1cc(C(=O)N2CCc3ccccc3C2)c2ccccc2n1 | -80 | -0.24 | 15 | -1.4 | 55
O=C1SCCC1NC(=O)C(c1ccccc1)c1ccccc1 (stereo not drawn) | 11 | / | / | -0.49 | /
c1ccc(-c2nc(NCc3ccco3)c3ccccc3n2)nc1 | 10 | / | 100* | -1.7 | 37
CC(=O)N1N=C(c2ccc(C)cc2)OC1c1ccc(C(C)C)cc1 (stereo not drawn) | -4 | / | -9 | / | 69*
Cc1cc(=O)[nH]c(SC(C(=O)O)c2ccccc2)n1 (stereo not drawn) | 8 | / | 73* | 0.012 | -20
O=C(c1ccc2c(c1)OCCO2)C1CCN(C(=O)c2ccc(F)c(F)c2)CC1 | -29 | / | 57* | 0.65 | 6
COc1cc(/C=N/OCC(=O)Nc2cc(C)cc(C)c2)ccc1OCc1ccc(Cl)cc1 | 7 | 0.33 | 96* | 0.037 | 36
O=C(OCc1nnc(-c2ccccc2)o1)c1ccccc1 | 10 | -0.23 | 0 | -0.52 | 7
CCN(c1ccc(NC(=O)CCNC(=O)c2ccco2)cc1)C(C)C | 5 | / | 54* | -0.33 | -9
CCOC(=O)C1CCC(CNCc2ccccc2C)CC1 (stereo not drawn) | -21 | -0.85 | 95* | -0.68 | -22
O=S(=O)(c1ccc(Cl)c(C(F)(F)F)c1)N1CCN(CC(O)COCC2CCCO2)CC1 (stereo not drawn) | -38 | 0.29 | -7 | 0.19 | 26
CCC(C)Nc1nc(OCC(F)(F)F)nc(OCC(F)(F)F)n1 (stereo not drawn) | -2 | / | 5 | -1.6 | 0
COc1ccc(N(C(=O)/C=C/c2ccc(OC)c(OC)c2)C2=CC3CCC(C2)N3C)cc1 (stereo not drawn) | 3 | 0.64 | 100* | -0.046 | -8
O=C(CO/N=C/c1ccccc1OC(F)F)N1CCc2ccccc21 | 7 | / | -6 | -0.77 | 5
CCCCCCCCNC(=O)/C(C#N)=C/c1ccccc1[N+](=O)[O-] | -4 | / | 58* | -0.58 | 68
CCN(CC)CCN1C(=O)c2ccccc2NC1c1ccc(C)cc1 (stereo not drawn) | -482 | 0.0088 | 57* | -0.064 | -9
Cn1c(=O)cc2c3c(c(N4CCCCC4)ccc31)C(=O)c1ccccc1-2 | -6 | / | / | -1.6 | /
COc1ccc(NC(=O)c2ccc(COc3ccccc3Br)o2)cc1OC | 20 | / | 1 | -6* | 46
COc1ccc(-n2cc(CN3CCC(OC)CC3)c(-c3cccc(F)c3)n2)cc1 | -5 | -1.9 | 9 | 0.33 | 9
CC(NC(=O)c1ccc(F)cc1)c1ccc(F)cc1 (stereo not drawn) | 15 | / | 56* | 0.024 | -14
Cc1cc(N2CCN(C)CC2)nc2ccc(NC(=S)N3CCN(c4ccc(F)cc4)CC3)cc12 | -85 | -0.76 | 100* | 1.2 | 0
O=c1c(Br)c(NCc2ccccc2)cnn1-c1ccc(F)cc1 | -6 | -0.14 | 19 | -0.71 | 8
O=C(Nc1ncc(Cc2ccccc2Cl)s1)c1ccc(-c2cccc([N+](=O)[O-])c2)o1 | -39 | 0.83 | 92* | 0.84 | 22
Cc1ccc(CN(C(=O)CNC(=O)c2cccs2)C(C(=O)NCC2CCCO2)c2ccccc2)cc1 (stereo not drawn) | -2 | / | -4 | / | 9
SMILES | m-calpain inh | ROMK mod | Lmaj promast | Cl transport mod | WT yeast gro inh
O=C(CC12CC3CC(CC(C3)C1)C2)NC(=S)NCc1ccco1 | 22 | -1.1 | 93* | 0.49 | 73*
Nc1ccc(SCc2nc3cccc4c3n2CCC4)cc1 | 14 | -0.54 | / | 0.3 | /
COc1cc(NC(=O)c2cccs2)ccc1NC(=O)c1cc2ccccc2o1 | -300 | 0.78 | -6 | -0.044 | -6
COCCNS(=O)(=O)c1ccc(C)c(C)c1C | -20 | -0.0071 | -9 | 0.35 | 7
CCC(=O)Nc1ccc(C(=O)CSc2nnc(-c3ccc(NS(C)(=O)=O)cc3)n2C)cc1OC | -12 | / | -5 | 0.53 | -4
Fc1ccccc1N1CCN(C(c2cccs2)c2nnnn2CCc2ccccc2)CC1 (stereo not drawn) | 55* | / | 48 | -1.2 | 12
CC(=O)c1ccc(OC(=O)CCN2c3ccccc3Sc3ccccc32)cc1 | 3 | 1.5 | 53* | -0.88 | 61*
C=CCNCCOCCOc1ccc(C)cc1[N+](=O)[O-] | -1 | / | 81* | 1 | 9
Cc1ccc(-n2c(=O)c3sccc3n(Cc3cc(=O)n4cc(Cl)ccc4n3)c2=O)cc1F | -62 | 0.32 | 2 | -0.78 | 26
NCCOc1ccccc1-c1ccccc1 | 1 | / | 28 | 0.93 | 7
Cc1[nH][nH]c(=O)c1C(c1c(C)[nH][nH]c1=O)c1cn(Cc2ccccc2Cl)c2ccccc12 | -45 | -2.1 | 28 | -0.97 | 63*
Cn1c(Cc2nc(-c3cnccn3)no2)nnc1SCC(=O)Nc1ccccc1 | 10 | / | / | 0.4 | /
Cc1ccc(S(=O)(=O)/N=C(/Nc2c(C)n(C)n(-c3ccccc3)c2=O)c2ccccc2)cc1 | 14 | / | 23 | 1.1 | 8
CCOc1ccc(OC(=O)C(CCS(C)(=O)=O)N2C(=O)c3ccccc3C2=O)cc1 (stereo not drawn) | 4 | 0.11 | 72* | -0.5 | 7
C=CCn1c(SCC(=O)c2cc(C)n(CCOC)c2C)nc2sc(C)c(C)c2c1=O | -2 | -0.44 | -1 | / | -1
CCN(CC)S(=O)(=O)c1ccc(N2C(=O)CC2(/C=C/c2ccccc2)C(=O)NC2CCCC2)cc1 (stereo not drawn) | 7 | -1.2 | 16 | -0.045 | -1
COc1ccc(CCN(Cc2cc3ccc(C)cc3[nH]c2=O)C(C)=O)cc1OC | -27 | 0.86 | / | -2.6 | /
COc1ccc(C(=O)CCN2CCc3cc(OC)c(OC)cc3C2)cc1 | -6 | -0.3 | 67* | -1.7 | -14
C[C@H](N)c1nnc(SCC(N)=O)o1 | -7 | -0.71 | / | 0.59 | /
O=C(Cc1ccccc1)NCCc1ccc(Cl)cc1Cl | 4 | 0.013 | 54* | -0.91 | -13
Cc1ccc(NCCC(=O)c2cccs2)cc1 | -30 | 0.025 | 72* | 0.51 | -10
COc1cc(NC(=O)C2=C(N3CCOCC3)/C(=C\c3ccc(Br)cc3)CC2)cc(OC)c1OC | -39 | / | 39 | 1.3 | 50
CC(O)CNC(=O)C1CCN(Cc2ccc(OCc3ccccc3)cc2)CC1 (stereo not drawn) | 17 | -0.35 | 91* | -0.56 | -3
C/C(=N/NC(=O)CNC(=O)Cc1ccccc1)c1ccco1 | 1 | -0.01 | 63* | 0.68 | -15
Cc1cccc(NC(=O)Cn2cnc3ccc(S(=O)(=O)N4CCC(C)CC4)cc3c2=O)n1 | -98 | / | 12 | 1.1 | -13
CCOC(=O)C1C(=O)NC(c2ccccc2)=NC1c1ccc(Cl)cc1 (stereo not drawn) | 21 | / | 8 | / | 13
Cn1c(=O)cc(OCCCC(=O)N2CCN(c3ccccc3)CC2)c2ccccc21 | -2 | 1.5 | 0 | / | 58*
O=C(CN1C(=O)COc2ccccc21)NCc1ccccn1 | 13 | / | 0 | 0.67 | -7
COc1ccc(-c2csc(NC(=O)COc3ccc(N(C)S(=O)(=O)c4ccc(C)cc4)cc3)n2)cc1 | -25 | 0.91 | 95* | -0.028 | -5
